The values that follow come from PubChem BioAssay (EPA / NIEHS).

Active and inactive are the calls of the source. The calls were made as follows: active = hit-call score of the fitted dose curve at least 0.9, where 1 is the maximum; inactive = score below 0.9.

The first test in a line: Tanguay_ZF_120hpf_AXIS: Oregon State University Tanguay Lab 120 Hour Post-fertilization zebrafish Assay for Axial Malformation (AID 2284398). Put shortly:
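Dechorionated 5D wild-type zebrafish embryos exposed statically, one per well, from 6 to 120 hpf at 28C, 0.64% DMSO. Axial malformation scored as present/absent by brightfield microscopy at 120 hpf; dead embryos not scored.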
In the case of `O=C(O)C(F)(F)OC(F)(F)C(F)(F)OC(F)(F)C(=O)O`, the outcome was inactive.

`C=CC(=O)OCC(F)(F)C(F)F`: the half-maximal activity concentration (AC50) – broadly, the concentration giving half of the maximal activity seen – was 54.6 µM (active).

Turning to `FC(F)(F)C(F)(C(F)(F)F)C(F)(F)C(F)(F)CC1CO1` (configuration not stated), the call was inactive.

For the compound `COC(=O)C(F)(F)C(F)(F)OC(F)(C(F)(F)F)C(F)(F)OC(F)=C(F)F` (configuration not stated), the compound was called inactive.

Take `OCC(F)(F)OC(F)(F)C(F)(F)OC(F)(F)CO`: the compound was called inactive.

On to `CC(O)C(F)(F)C(F)(F)F` (configuration not stated), for which the result was inactive.

Turning to `O=S(=O)(F)C(F)(F)C(F)(F)C(F)(F)C(F)(F)C(F)(F)C(F)(F)C(F)(F)C(F)(F)F`, the call was inactive.

`O=C(O)C(F)(F)OC(F)(F)C(F)(F)OC(F)(F)F`: the compound was classed as inactive.

For `OCC(F)(F)OC(F)(F)C(F)(F)OC(F)(F)C(F)(F)OC(F)(F)F`, the result was inactive.

Consider `O=C(O)C=CC(F)(C(F)(F)F)C(F)(F)F`, for which the result was inactive.

As for `O=C(O)C(F)(OC(F)(F)C(F)(F)C(F)(F)F)C(F)(F)F` (configuration not stated), the compound was classed as inactive.

For `NC(=O)C(F)(F)C(F)(F)F`, the compound was classed as inactive.

As to `O=C(O)C(F)(F)C(F)(F)C(=O)O`, the result was inactive.

Turning to `OCC(F)(F)OC(F)(F)C(F)(F)OC(F)(F)C(F)(F)OC(F)(F)CO`, the AC50 was 36.7 µM (active).

Another test can be described thus: Tanguay_ZF_120hpf_BRN: Oregon State University Tanguay Lab 120 Hour Post-fertilization zebrafish Assay for Brain Region Malformation (AID 2284402). Put shortly:
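Dechorionated wild-type Tropical 5D zebrafish embryos exposed statically from 6 to 120 hpf at 28C, one per well, 0.64% DMSO final. Brain malformation scored at 120 hpf by brightfield as present/absent; dead embryos not scored.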
With `O=C(O)C(F)(F)OC(F)(F)C(F)(F)OC(F)(F)C(=O)O`, the call was inactive.

In the case of `C=CC(=O)OCC(F)(F)C(F)F`, the result was inactive.

For the compound `FC(F)(F)C(F)(C(F)(F)F)C(F)(F)C(F)(F)CC1CO1` (configuration not stated), the call was inactive.

`COC(=O)C(F)(F)C(F)(F)OC(F)(C(F)(F)F)C(F)(F)OC(F)=C(F)F` (configuration not stated): the call was inactive.

With `OCC(F)(F)OC(F)(F)C(F)(F)OC(F)(F)CO`, the result was inactive.

As to `CC(O)C(F)(F)C(F)(F)F` (configuration not stated), the outcome was inactive.

`O=S(=O)(F)C(F)(F)C(F)(F)C(F)(F)C(F)(F)C(F)(F)C(F)(F)C(F)(F)C(F)(F)F`: the call was inactive.

`O=C(O)C(F)(F)OC(F)(F)C(F)(F)OC(F)(F)F`: the call was inactive.

As to `OCC(F)(F)OC(F)(F)C(F)(F)OC(F)(F)C(F)(F)OC(F)(F)F`, the outcome was inactive.

For `O=C(O)C=CC(F)(C(F)(F)F)C(F)(F)F`, the compound was classed as inactive.

For `O=C(O)C(F)(OC(F)(F)C(F)(F)C(F)(F)F)C(F)(F)F` (configuration not stated), the outcome was inactive.

`NC(=O)C(F)(F)C(F)(F)F`: the compound was called inactive.

As for `O=C(O)C(F)(F)C(F)(F)C(=O)O`, the compound was called inactive.

With `OCC(F)(F)OC(F)(F)C(F)(F)OC(F)(F)C(F)(F)OC(F)(F)CO`, the compound was classed as inactive.

The nature of another test: Tanguay_ZF_120hpf_ANY: Oregon State University Tanguay Lab 120 Hour Post-fertilization zebrafish Assay for Any Mortality and Malformation (AID 2284404). Put shortly:
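Dechorionated Tropical 5D wild-type embryos, one per well from 6 hpf, static exposure in sealed, dark plates at 28C until 120 hpf, 0.64% DMSO final. Brightfield scoring of mortality and malformations as binary presence/absence, pooling 13 morphology endpoints.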
With `O=C(O)C(F)(F)OC(F)(F)C(F)(F)OC(F)(F)C(=O)O`, the outcome was inactive.

As to `C=CC(=O)OCC(F)(F)C(F)F`, the AC50 is 23.3 µM (active).

In the case of `FC(F)(F)C(F)(C(F)(F)F)C(F)(F)C(F)(F)CC1CO1` (configuration not stated), the result was inactive.

As for `COC(=O)C(F)(F)C(F)(F)OC(F)(C(F)(F)F)C(F)(F)OC(F)=C(F)F` (configuration not stated), the half-maximal activity concentration (AC50) was 22.2 µM (active).

For `OCC(F)(F)OC(F)(F)C(F)(F)OC(F)(F)CO`, the outcome was inactive.

On to `CC(O)C(F)(F)C(F)(F)F` (configuration not stated), for which the call was inactive.

For the compound `O=S(=O)(F)C(F)(F)C(F)(F)C(F)(F)C(F)(F)C(F)(F)C(F)(F)C(F)(F)C(F)(F)F`, the compound was called inactive.

In the case of `O=C(O)C(F)(F)OC(F)(F)C(F)(F)OC(F)(F)F`, the compound was called inactive.

For `OCC(F)(F)OC(F)(F)C(F)(F)OC(F)(F)C(F)(F)OC(F)(F)F`, the result was inactive.

Regarding `O=C(O)C=CC(F)(C(F)(F)F)C(F)(F)F`, the compound was classed as inactive.

Take `O=C(O)C(F)(OC(F)(F)C(F)(F)C(F)(F)F)C(F)(F)F` (configuration not stated): the compound was classed as inactive.

With `NC(=O)C(F)(F)C(F)(F)F`, the compound was classed as inactive.

As for `O=C(O)C(F)(F)C(F)(F)C(=O)O`, the compound was called inactive.

Consider `OCC(F)(F)OC(F)(F)C(F)(F)OC(F)(F)C(F)(F)OC(F)(F)CO`, for which the concentration at half-maximal activity (AC50) is 18 µM (active).
